# Data as given in the supplement of paper PMC7057948, “A genome-wide approach for identification and characterisation of metabolite-inducible systems” (Nature Communications, 2020).
# Tested on: HpdR/P_H16_RS18295 3-hydroxypropanoate biosensor (pEH010)
# Test: relative induction of RFP reporter vs primary effector; higher = stronger activation
# Conditions: inducer concentration 5 mM; 6 h; Cupriavidus necator H16; minimal medium + 0.4% gluconate
# Procedure: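 Orthogonality screen of 21 primary inducers against 21 transcription factor/inducible promoter–mRFP biosensors in C. necator H16 in minimal medium, robotic 96-well format, 5 mM inducer, 30 °C. OD-normalised RFP fluorescence was read 6 h later and expressed as relative induction (%) = 100 × (FL compound − FL uninduced)/(FL primary inducer − FL uninduced); mean of n=4. Cognate pairs (100% by definition) omitted.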
row,Compound,relative induction of RFP reporter
1,O=CO [formate],0.0754%
2,Nc1ccccc1C(=O)C[C@H](N)C(=O)O [L-kynurenine],-0.129%
3,N[C@@H](Cc1ccccc1)C(=O)O [L-phenylalanine],-0.399%
4,O=C(O)C(=O)c1ccccc1 [phenylglyoxylate],-0.296%
5,O=C(O)CS(=O)(=O)O [sulfonatoacetate],-0.0436%
6,O=C(O)C1CCCCC1 [cyclohexane-1-carboxylate],-0.461%
7,OC1OC[C@H](O)[C@H](O)[C@H]1O (mixture of isomers) [L-arabinose],0.017%
8,O=C(O)c1ccccc1O [salicylate],0.195%
9,O=C(O)c1ccccc1 [benzoate],-0.293%
10,N[C@@H](Cc1ccc(O)cc1)C(=O)O [L-tyrosine],-0.292%
11,"O=C(O)c1ccc(O)c(O)c1 [3,4-dihydroxybenzoate]",-0.0358%
12,C=C(CC(=O)O)C(=O)O [itaconate],-0.14%
13,NCCC(=O)O [β-alanine],0.231%
14,O=c1[nH]c(=O)c2nc[nH]c2[nH]1 [xanthine],0.1%
15,O=C(O)C(O)C(O)C(=O)O (stereo unspecified) [tartrate],-0.0938%
16,CC(=O)C(C)O (stereo unspecified) [acetoin],-0.347%
